One experiment deals with DAPK1. The conditions noted are these: concentration: 1 μM, replicates: in singlicate, n = 1.
The next experiment deals with DAPK2. The conditions noted are these: concentration: 1 μM, replicates: in singlicate, n = 1.
For another experiment, the system named is DAPK3. The conditions noted are these: concentration: 1 μM, replicates: in singlicate, n = 1.
In the next experiment the test system is T1, DCAMKL1.
T1 construct: gene DCLK1
The conditions noted are these: concentration: 1 μM, replicates: in singlicate, n = 1.

A further experiment relates to T2, DCAMKL2.
T2 construct: gene DCLK2
The conditions noted are these: concentration: 1 μM, replicates: in singlicate; n = 1.

For the next experiment, the system named is T3, DCAMKL3.
T3 construct: gene DCLK3
The conditions noted are these: concentration: 1 μM, replicates: in singlicate, n = 1.

The test system of the next experiment is DDR1. The conditions noted are these: concentration: 1 μM, replicates: in singlicate, n = 1.
A further experiment deals with DDR2. The conditions noted are these: concentration: 1 μM, replicates: in singlicate, n = 1.
For another experiment, the system named is T4, DLK.
T4 construct: gene MAP3K12
The conditions noted are these: concentration: 1 μM, replicates: in singlicate, n = 1.

Another experiment relates to T5, DMPK2.
T5 construct: gene CDC42BPG
The conditions noted are these: concentration: 1 μM, replicates: in singlicate, n = 1.

Where “and” joins values, the source holds several entries; their conditions need not be identical. Identical values can stand only once. Like-named read-outs stand apart in the source and are kept apart here.
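Also: KINOMEscan kinase panel screen.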

Take `COc1ccc(CNC(=O)NC2CCN(c3ccnc(Nc4ccc(OC)cc4)n3)C2)cc1` (centres unmarked) [GSK1379727]: the “%Inh” value in the experiment on DAPK1 is recorded as 0%; in the experiment with DAPK2 it was 0%; in the experiment with DAPK3, 20%; in the experiment on DCAMKL1, 11%; in the experiment on DCAMKL2, 0%; with DCAMKL3, 5%. For the same compound, the “%Inh” value is listed as 0% with DDR1, 20% with DDR2, 50% in the experiment with DLK and 0% with DMPK2.

With `Cc1nnc(-c2ccc(C)c(-c3ccc(C(=O)Nc4ccc(NS(C)(=O)=O)cc4)cc3)c2)o1` [GW702865], the “%Inh” value in the experiment with DAPK1 was 8%; with DAPK2, 3%; with DAPK3 it was 18%; in the experiment with DCAMKL1 it was 8%; in the experiment on DCAMKL2, 0%; with DCAMKL3 it was 0%. Moreover, the “%Inh” value amounted to 0% in the experiment on DDR1, 46% with DDR2, 0% in the experiment on DLK and 0% in the experiment on DMPK2.

With `Fc1ccc(-c2ncn(CCCN3CCOCC3)c2-c2cccnc2)cc1` [SB-211743], the “%Inh” value worked out at 9% in the experiment with DAPK1; 0% with DAPK2; 28% with DAPK3; 19% in the experiment with DCAMKL1; 6% in the experiment on DCAMKL2; 3% with DCAMKL3. Besides, the “%Inh” value with DDR1 came out at 0%; in the experiment with DDR2 it was 24%; in the experiment on DLK, 0%; in the experiment with DMPK2, 0%.

Take `CC(C)(CN)c1nc(-c2ccc(Cl)c(O)c2)c(-c2ccncc2)[nH]1.O=C(O)C(F)(F)F` [SB-477794]: the “%Inh” value is 11% and 19% in the experiment with DAPK1 (1 µM); 0% and 5% with DAPK2 (1 µM); 33% and 17% in the experiment with DAPK3 (1 µM); 7% and 3% with DCAMKL1 (1 µM); 0% in the experiment on DCAMKL2; 29% and 36% in the experiment on DCAMKL3 (1 µM). Also, the “%Inh” value was 94.5% and 90.8% in the experiment on DDR1 (1 µM); 80% and 78% in the experiment on DDR2 (1 µM); 37% and 42% in the experiment on DLK (1 µM); 90.8% and 88% in the experiment on DMPK2 (1 µM).

With `CCc1nc(-c2cccc(C)c2)c(-c2ccnc(NCc3ccccc3)c2)s1`, the “%Inh” value was 2% with DAPK1; 10% with DAPK2; 0% in the experiment with DAPK3; 10% with DCAMKL1; 8% in the experiment on DCAMKL2; 0% in the experiment on DCAMKL3. Further, the “%Inh” value with DDR1 was 14%; with DDR2, 18%; with DLK it was 0%; in the experiment on DMPK2, 5%.

In the case of `O=C1Cc2cc(Nc3nc(NCc4cccc(S(=O)(=O)C(F)(F)F)c4)ncc3C(F)(F)F)ccc2N1`, the “%Inh” value with DAPK1 amounted to 0%; with DAPK2, 0%; in the experiment on DAPK3 it was 0%; in the experiment on DCAMKL1 it was 15%; in the experiment with DCAMKL2, 0%; in the experiment with DCAMKL3, 12%. Also, the “%Inh” value amounted to 0% with DDR1, 11% with DDR2, 33% with DLK and 19% with DMPK2.

In the case of `NS(=O)(=O)c1cccc(-c2ccc3ncc(N4CCOCC4)nc3c2)c1` [GSK1535721], the “%Inh” value with DAPK1 is reported as 18%; in the experiment on DAPK2, 12%; in the experiment with DAPK3, 18%; with DCAMKL1, 10%; in the experiment with DCAMKL2 it was 0%; in the experiment with DCAMKL3 it was 0%. Also, the “%Inh” value is recorded as 0% in the experiment with DDR1, 23% in the experiment with DDR2, 26% in the experiment with DLK and 1% in the experiment with DMPK2.

Turning to `CCCCCc1nc2c(N)ncnc2n1CCCCC` [SKF-97255], the “%Inh” value stood at 0% in the experiment on DAPK1; 0% in the experiment with DAPK2; 0% in the experiment with DAPK3; 23% in the experiment on DCAMKL1; 0% with DCAMKL2; 5% in the experiment with DCAMKL3. The “%Inh” value in the experiment with DDR1 was determined as 0%; in the experiment with DDR2 it was 21%; in the experiment on DLK, 0%; with DMPK2, 0%.

Turning to `c1ccc(-c2n[nH]cc2-c2ccnc3ccccc23)nc1` [GW271431], the “%Inh” value with DAPK1 turned out to be 0%; with DAPK2, 0%; in the experiment with DAPK3, 26%; in the experiment with DCAMKL1, 12%; in the experiment with DCAMKL2, 11%; with DCAMKL3 it was 0%. Further, the “%Inh” value in the experiment on DDR1 was determined as 8%; in the experiment on DDR2, 0%; in the experiment on DLK it was 3%; in the experiment with DMPK2, 18%.

On to `CC(C)Oc1ccc2c(-c3ccnc(Nc4ccc(N5CCN(C)CC5)cc4)n3)cnn2n1` [GW696155], for which the “%Inh” value in the experiment on DAPK1 was found to be 97.9%; in the experiment on DAPK2, 90.3%; in the experiment with DAPK3, 99.6%; in the experiment with DCAMKL1 it was 93.5%; in the experiment with DCAMKL2, 91%; in the experiment with DCAMKL3, 99.2%. In addition, the “%Inh” value in the experiment on DDR1 worked out at 45%; with DDR2, 74%; in the experiment on DLK it was 89%; in the experiment on DMPK2 it was 13%.

For the compound `Cc1ccc(NC(=O)c2ccnc(N3CCN(C)CC3)c2)cc1-c1ccc(C(=O)NCC2CC2)cc1` [GW775604], the “%Inh” value in the experiment on DAPK1 turned out to be 5%; in the experiment with DAPK2 it was 0%; in the experiment with DAPK3, 0%; with DCAMKL1 it was 0%; in the experiment with DCAMKL2, 15%; in the experiment on DCAMKL3 it was 0%. The “%Inh” value with DDR1 is on record as 77%; in the experiment on DDR2, 59%; in the experiment on DLK it was 0%; in the experiment on DMPK2 it was 0%.

As to `O=c1cc(N2CCOCC2)nc2n(Cc3cccc4ccccc34)ccn12` [GSK2333389], the “%Inh” value with DAPK1 came out at 0%; in the experiment on DAPK2, 0%; in the experiment on DAPK3 it was 0%; with DCAMKL1, 0%; in the experiment on DCAMKL2, 0%; with DCAMKL3, 2%. In addition, the “%Inh” value is 14% in the experiment on DDR1, 0% in the experiment on DDR2, 0% in the experiment on DLK and 0% in the experiment on DMPK2.

For `COc1ccc(Nc2nccc(N3CCC(NC(=O)Nc4cccc(C(C)=O)c4)C3)n2)cc1` (centres unmarked) [GSK1379731], the “%Inh” value with DAPK1, with DAPK2, in the experiment on DAPK3, with DCAMKL1, in the experiment with DCAMKL2 and in the experiment on DCAMKL3 was 0% throughout. Moreover, the “%Inh” value in the experiment on DDR1 is on record as 12%; in the experiment with DDR2 it was 14%; in the experiment with DLK, 0%; in the experiment with DMPK2 it was 2%.

With `O=c1cc(N2CCOCC2)nc2n(Cc3cccc(C(F)(F)F)c3)ccn12` [GSK2297543], the “%Inh” value came to 0% in the experiment with DAPK1; 9% with DAPK2; 10% in the experiment with DAPK3; 21% with DCAMKL1; 10% in the experiment on DCAMKL2; 0% in the experiment on DCAMKL3. Besides, the “%Inh” value is 0% in the experiment on DDR1, 2% in the experiment on DDR2, 0% in the experiment on DLK and 0% in the experiment with DMPK2.

For `Cc1nnc(-c2ccc3occ(-c4ccc(C(C)O)cc4)c3c2)o1` (centres unmarked), the “%Inh” value came to 7% in the experiment on DAPK1; 0% with DAPK2; 0% with DAPK3; 13% with DCAMKL1; 12% in the experiment with DCAMKL2; 11% in the experiment with DCAMKL3. Further, the “%Inh” value with DDR1 worked out at 12%; in the experiment with DDR2 it was 12%; in the experiment on DLK, 0%; in the experiment with DMPK2, 3%.

On to `CNc1ncnc2[nH]ncc12` [SKF-18355], for which the “%Inh” value amounted to 7% in the experiment on DAPK1; 0% in the experiment with DAPK2; 0% in the experiment with DAPK3; 33% in the experiment on DCAMKL1; 15% with DCAMKL2; 0% with DCAMKL3. Besides, the “%Inh” value is on record as 0% with DDR1, 64% in the experiment with DDR2, 11% in the experiment with DLK and 0% in the experiment with DMPK2.

Consider `Cn1cc(-c2ccc3c(c2)CCN3C(=O)Cc2ccccc2Cl)c2c(N)ncnc21` [GSK2608885], for which the “%Inh” value in the experiment on DAPK1 is reported as 0%; in the experiment on DAPK2, 0%; with DAPK3, 5%; with DCAMKL1, 13%; in the experiment with DCAMKL2, 1%; with DCAMKL3, 35%. For the same compound, the “%Inh” value in the experiment on DDR1 is given as 100%; in the experiment on DDR2 it was 93.4%; in the experiment on DLK it was 6%; with DMPK2, 100%.
